# Records with an inconclusive call do not appear. The source made the active and inactive calls. Calls follow the shape of the dose curve; as a rule, active = well fitted inhibition curve with a large enough effect; inconclusive = small, poorly fitted or top-dose-only effect; inactive = no such curve, though single readings can be large or run the other way.
# Assay: BET inhibitor-based combinations targeting novel dependencies in MECOM-rearranged (r) AML: UCSD-AML1 cell line (AID 2202235); also: nearly all actives have a fitted effect of over 40% in size;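 as to viability (% of control): plate controls were DMSO vehicle wells for no effect and blank wells for full effect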
# Conditions: UCSD-AML1 AML cells viability, CellTiter-Glo, 48 h; series mostly up to 46 µM; viability (% of control): at the top concentration
# Excerpt: Ecotropic viral insertion site 1 (EVI1) is located on chromosome 3q26.2 as part of the MECOM (MDS and EVI1 complex) locus. Under normal hematopoiesis, EVI1 is a regulator of hematopoietic stem cell maintenance and self-renewal and EVI1 levels decrease as the cells differentiate. In approximately 5-10% of de novo acute myeloid leukemia (AML) EVI1 is aberrantly expressed, including Chromosomal inv(3)(q21;q26.2) or t(3;3)(q21;q26.2) alterations (MECOM-r) that account for about 50% of AML with EVI1 overexpression 31. AMLs with high levels of EVI1 have a poor prognosis and an overall survival time averaging between 10-14 months. EVI1 overexpression confers resistance in leukemia cells, highlighting the need to develop new targeted therapies for EVI1 overexpressing AMLs. Here, we performed an unbiased chemical drug screening by evaluating the single agent activity of a collection of 2,480 oncology-focused, approved and investigational drugs (NCATS Mechanism Interrogation Plates, MIPE v5.0) against a panel of seven AML cell lines. These included four MECOM-r cell-lines (AML-191, AML-194, UCSD-AML1 and HNT-34) and three non-MECOM-r AMLs (MV4-11, OCI-AML3 and SET-2). Exploiting the mechanistic redundancy built in the library, we identified target-level sensitivities in MECOM-r AML cells and relative activity as compared to other AML subtypes.
# A collection of 2480 mechanistically annotated dugs (MIPE v5.0) was used to screen four 3q26.2 rearranged AML cell lines and three non-3q26.2 rearranged AML cell lines. This library purposely exploits redundancy by including multiple inhibitors of key onco-targets, while simultaneously encompassing mechanistic diversity, targeting more than 800 distinct mechanisms of action. Briefly, cells were seeded in 5 uL of growth media using a Multidrop Combi dispenser into 1536 well white polystyrene tissue culture treated plates (Corning) at a density of 500cells/well. For each cell-line, for each of the 2480 drugs in MIPE v5.0 library, an 11-point dose curve was generated via a 1536 pin-tool. Plates were incubated for 48 hr at standard incubator conditions, covered by a stainless steel gasketed lid to prevent evaporation. Cell viability was determined by luminescence based, Cell Titer Glo assay (Promega). In detail, 3 uL of Cell Titer Glo were added to each well and plates were incubated at room temperature for 15 min with a stainless-steel lid in place. Luminescence readings were taken using a Viewlux (PerkinElmer) with a 2 s exposure time per plate. Compound dose-response curves were normalized to DMSO and empty well controls on each plate. Quantitative drug activity data from dose-response curves was determined utilizing area Under the Curve (AUC) and Z-transformed AUC (Z-AUC, a mean-centering transformation applied to each individual cell-line screened).
# Potency is read from the fitted curve at half-maximal effect.
Compound,Potency,viability (% of control)
C=CC(=O)Nc1cccc(Nc2nc(Nc3ccc(N4CCN(C(C)=O)CC4)cc3OC)ncc2C(F)(F)F)c1,5900 nM (active),–
Cc1c(NC(=O)c2cc(C(N)=O)nc3cc(F)ccc23)c(C(F)(F)F)nn1Cc1ccc(C(C)(C)C)cc1,–,116% (inactive)
CN[C@@H](C)C(=O)N[C@H](C(=O)N1CCC[C@H]1C(=O)Nc1snnc1-c1ccccc1)C1CCCCC1,1860 nM (active),–
COc1cc(C)[nH]c(=O)c1CN1CCc2c(Cl)cc([C@H](OC)C3COC3)c(Cl)c2C1=O,–,103% (inactive)
CC1c2cccc(O)c2C(O)=C2C(=O)C3(O)C(O)=C(C(N)=O)C(=O)C(N(C)C)C3C(O)C21 (stereo not given),–,115% (inactive)
CC[C@@]1(O)C(=O)OCc2c1cc1n(c2=O)Cc2c-1nc1cc(F)c(C)c3c1c2[C@@H](N)CC3,4.2 nM (active),–
C=CC(=O)Nc1ccc2ncnc(Nc3cccc(Br)c3)c2c1,8330 nM (active),–
CC(C)c1ccc(Cn2ccc3c4c(N)nc(NC5CC5)nc4ccc32)cc1,1320 nM (active),–
Cc1nnn(C)c1-c1cnc2c3ccc(C(C)(C)O)cc3n([C@H](c3ccccc3)C3CCOCC3)c2c1,26.3 nM (active),–
O=C(O)c1ccc(CN2CCC(CN[C@@H]3C[C@H]3c3ccccc3)CC2)cc1,209 nM (active),–
Nc1cccc2c1CN([C@H]1CCC(=O)NC1=O)C2=O,–,109% (inactive)
COCCn1c2c([n+](Cc3cnccn3)c1C)C(=O)c1ccccc1C2=O,105 nM (active),–
C[C@@]12O[C@@H](C[C@]1(O)CO)n1c3ccccc3c3c4c(c5c6ccccc6n2c5c31)CNC4=O,118 nM (active),–
C=CC(=O)N1CCC(C2CCNc3c(C(N)=O)c(-c4ccc(Oc5ccccc5)cc4)nn32)CC1 (stereo not given),–,113% (inactive)
CC(=O)N1CCC(Nc2cc(C(=O)NC[C@H](O)CN3CCc4ccccc4C3)ncn2)CC1,–,119% (inactive)
CCOC(=O)[C@@H](N)Cc1ccc(-c2cc(O[C@H](c3ccc(Cl)cc3-n3ccc(C)n3)C(F)(F)F)nc(N)n2)cc1,–,113% (inactive)
O=C(/C=C/c1ccc(/C=C/C(=O)Nc2ccc(C3=NCCN3)cc2)cc1)Nc1ccc(C2=NCCN2)cc1,–,115% [at 5.12 µM] (inactive)
CC1(C)O[C@@H]2C[C@H]3[C@@H]4CCC5=CC(=O)C=C[C@]5(C)[C@H]4[C@@H](O)C[C@]3(C)[C@]2(C(=O)CO)O1,–,109% (inactive)
Cc1cc(C)c(S(=O)(=O)N(CCc2cccc(Br)c2)Cc2ccc(-c3cccc(S(C)(=O)=O)c3)cc2)c(C)c1,–,108% (inactive)
COc1cccc(Nc2ncnn3ccc(CN4CC[C@@H](N)[C@H](O)C4)c23)c1,4170 nM (active),–

Compound,Potency,viability (% of control)
CN(Cc1cnc2nc(N)nc(N)c2n1)c1ccc(C(=O)N[C@@H](CCC(=O)O)C(=O)O)cc1,332 nM (active),–
C=CC(=O)Nc1ccc(F)c(-c2ncnc3[nH]cc(C(=O)OCC)c23)c1,–,115% (inactive)
CC/C(=C(/c1ccc(/C=C/C(=O)O)cc1)c1ccc2[nH]ncc2c1)c1ccc(F)cc1Cl,–,97% (inactive)
CNC(=O)Cn1cc(-c2ccc3c(c2)C(F)CC32NC(=O)N(CC(=O)N(Cc3ccc(F)cc3)C(C)C(F)(F)F)C2=O)cn1 (stereo not given),148 nM (active),–
COc1ccc(CC2c3cc(OC)c(OC)cc3CC[N+]2(C)CCC(=O)OCCCCCOC(=O)CC[N+]2(C)CCc3cc(OC)c(OC)cc3C2Cc2ccc(OC)c(OC)c2)cc1OC (stereo not given),–,105% (inactive)
CC(=O)O/N=C1\C(=O)N(Cc2cc(Cl)ccc2Cl)c2ccc(Cl)cc21,8330 nM (active),–
CN(C)CC[C@H](CSc1ccccc1)Nc1ccc(S(=O)(=O)NC(=O)c2ccc(N3CCN(Cc4ccccc4-c4ccc(Cl)cc4)CC3)cc2)cc1[N+](=O)[O-],2950 nM (active),–
CC(C)(S)[C@@H](N)C(=O)O,–,112% [at 5.12 µM] (inactive)
C[C@@H]1C[C@H](N)C[C@H](c2ccncc2NC(=O)c2ccc(F)c(-c3c(F)cccc3F)n2)C1,132 nM (active),–
Cc1c(-c2c(-c3ccc(F)o3)sc3ncnc(O[C@@H](Cc4ccccc4OCc4ccnn4CC(F)(F)F)C(=O)O)c23)ccc(OCCN2CCN(C)CC2)c1Cl,1320 nM (active),–
Cc1ccc(NC(=O)[C@H]2CCCN(C(=O)c3c(C)cccc3F)[C@H]2c2ccc(NC3CCCC3)cc2)cc1C(F)(F)F,–,108% (inactive)
COCCOC(=O)N1CCN(S(=O)(=O)c2cc(F)c(Oc3ccc(Cl)cc3)c(F)c2)C(C(=O)NO)C1 (stereo not given),10500 nM (active),–
Cc1ccc(C(=O)N(CCCN)[C@@H](c2nc3cc(Cl)ccc3c(=O)n2Cc2ccccc2)C(C)C)cc1,26.3 nM (active),–
COc1ccc(C2=N[C@H](c3ccc(Cl)cc3)[C@H](c3ccc(Cl)cc3)N2C(=O)N2CCNC(=O)C2)c(OC(C)C)c1,–,90.9% (inactive)
C=C1[C@H](OC(=O)/C=C(\C)CC)C[C@@H](C(C)C)[C@@H]2[C@H]([C@@H](C)OC(C)=O)C(=O)C[C@@H]12,–,117% (inactive)
COc1ccc(S(=O)(=O)N[C@@H](CNc2nc(C)nc(N3CCC(c4ccc5c(n4)NCCC5)CC3)c2C)C(=O)O)cc1,–,110% (inactive)
CC(C)(C(=O)NCC(F)(F)C(F)(F)F)C(=O)N[C@@H]1C(=O)Nc2ccccc2-c2ccccc21,–,103% (inactive)
CNC(=O)[C@H](Cc1c[nH]c2ccccc12)NC(=O)[C@@H](CC(=O)NO)CC(C)C,–,104% (inactive)
C[C@H](Nc1nc(N[C@H](C)C(F)(F)F)nc(-c2cccc(Cl)n2)n1)C(F)(F)F,–,111% (inactive)
C=CC(=O)N1CC(N2CCN(C(=O)CNc3cc(C4(C)CC4)c(Cl)cc3O)CC2)C1,–,114% (inactive)

# Source: PubChem BioAssay (NCATS)
